Consider 17 compounds from PubChem BioAssay.

In experiment [1] the target is Albumin (Bos taurus) (UniProt P02769). As to the kind of experiment: compounds binding labelled BSA control protein – biochemical, small-molecule microarray, Alexa647 label, 635/667 nm fluorescence, artefact control for SMM control protein annotation, profiling panel (AID 1118).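 Further: score merges 667 nm emission intensity and signal-to-noise per printed compound spot.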 The note with it: BSA-A647 binding, fluorescence 635 nm, higher = more signal.
Experiment [2] in a line: probe aXIP binding to arrayed compounds – biochemical, NeuroSMM set, 635/667 nm fluorescence, primary screen (AID 1119).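 Further: probe is the protein aXip251-270 applied at 1 µg/mL to compound-printed slides; binding of probe to printed compounds measured as 667 nm fluorescence plus signal to noise.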 Particulars: small-molecule microarray, higher = more signal, called active from +8 up or from −8 down.
Experiment [3] can be described thus: probe aNOTCH3 binding on compound microarray – biochemical, small-molecule microarray, 635/667 nm fluorescence, primary screen (AID 1120).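 Further: probe is a biotin-tagged antibody raised against NOTCH3 rather than NOTCH3 protein; score merges spot fluorescence near 667 nm with spot signal to noise.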 Particulars: higher = more signal.
Experiment [4] in a line: probe aNOTCH2 binding on compound microarray – biochemical, small-molecule microarray, 635/667 nm fluorescence, primary screen (AID 1121).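 Further: score merges feature fluorescence read at 667 nm with its signal to noise.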 The note with it: higher = more signal.
Experiment [5] concerns the target Carbonic anhydrase 2 (Homo sapiens) (UniProt P00918). Put plainly: compounds binding carbonic anhydrase 2 – biochemical, small-molecule microarray, Alexa647-labelled CAII, profiling panel (AID 1122). The note with it: CAII-A647 binding fluorescence, higher = more signal.
Experiment [6] can be described thus: COS7 lysate on small-molecule microarray, probe aHis, 635 nm (AID 1123).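 Further: z-score combines 667nm fluorescence intensity with signal-to-noise per printed compound spot.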 Particulars: COS7 cell lysate, fluorescence, higher = more signal.
Experiment [7] in a line: probe aLAP1 signal on lysate-treated microarray – cell lysate, small-molecule microarray, COS7 lysate, primary screen (AID 1124).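 Further: lysate comes from COS7 cells expressing LAP1 and is applied at 0.3 µg/mL; score merges spot fluorescence near 667 nm with signal-to-noise over triplicate slides.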 The note with it: probe aLAP1, fluorescence, higher = more signal.
Experiment [8] deals with Sam68 (KHDRBS1). As to the kind of experiment: compounds binding KHDRBS1 protein – biochemical, small-molecule microarray, 635 nm fluorescence, primary screen (AID 1125).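 Further: score merges 667 nm channel intensity with signal to noise over triplicate slides.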 Particulars: higher = more signal.
Experiment [9] relates to Chordin-like protein 2 (CHRDL2). As to the kind of experiment: compounds binding chordin-like 2 – biochemical, small-molecule microarray, 635 nm fluorescence, primary screen (AID 1126).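 Further: printed compound slides probed with Chrdl2 protein at 4 µg/mL for 1 h at 4 C; score merges 667 nm emission intensity with signal to noise over three replicate slides.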 The note with it: fluorescence 635 nm, higher = more signal.
In experiment [10] the target is Concanavalin-A (Canavalia ensiformis) (UniProt P02866). Put plainly: compounds binding concanavalin A lectin – biochemical, small-molecule microarray, Alexa647 label, 635 nm, artefact control for SMM control protein annotation, primary screen (AID 1127).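 Further: z combines 667 nm emission intensity with signal-to-noise across three replicate slides.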 Particulars: ConA-A647 binding fluorescence, higher = more signal.

Calls of active or inactive are those of the source.

Sequence of Concanavalin-A (Canavalia ensiformis) (P02866 whole entry, looked up): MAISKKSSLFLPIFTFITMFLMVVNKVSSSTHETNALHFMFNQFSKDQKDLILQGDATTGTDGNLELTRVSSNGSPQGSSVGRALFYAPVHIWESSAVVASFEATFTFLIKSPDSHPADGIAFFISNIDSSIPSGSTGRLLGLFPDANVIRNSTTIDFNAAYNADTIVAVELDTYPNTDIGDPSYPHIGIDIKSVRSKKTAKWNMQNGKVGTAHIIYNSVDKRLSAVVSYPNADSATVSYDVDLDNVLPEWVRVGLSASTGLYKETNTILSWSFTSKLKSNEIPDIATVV
Sequence of Albumin (Bos taurus) (P02769 whole entry, looked up): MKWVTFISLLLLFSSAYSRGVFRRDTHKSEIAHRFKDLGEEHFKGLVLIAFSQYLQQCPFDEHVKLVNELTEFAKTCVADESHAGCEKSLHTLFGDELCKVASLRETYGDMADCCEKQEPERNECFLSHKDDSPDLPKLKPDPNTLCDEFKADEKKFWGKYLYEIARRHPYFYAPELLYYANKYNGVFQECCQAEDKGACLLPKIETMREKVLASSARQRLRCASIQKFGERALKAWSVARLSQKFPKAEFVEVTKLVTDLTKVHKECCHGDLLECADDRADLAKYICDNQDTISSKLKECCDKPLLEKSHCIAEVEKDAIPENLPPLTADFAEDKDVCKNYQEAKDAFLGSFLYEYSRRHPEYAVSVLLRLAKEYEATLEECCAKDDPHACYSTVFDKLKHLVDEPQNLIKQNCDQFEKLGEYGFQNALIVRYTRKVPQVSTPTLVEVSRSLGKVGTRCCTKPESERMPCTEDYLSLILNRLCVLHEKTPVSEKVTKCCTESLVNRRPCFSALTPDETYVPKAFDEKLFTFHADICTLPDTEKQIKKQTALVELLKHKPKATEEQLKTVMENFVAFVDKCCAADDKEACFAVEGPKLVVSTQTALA

For `C=CCC(OC(C)=O)[C@@H]1[C@@H](N(Cc2ccc(-c3ccccc3)cc2)C(=O)c2ccc(-c3ccccc3)cc2)c2cc(OCCCO)ccc2N1C(=O)c1ccc2ccccc2n1` (stereo not given in full), the composite z-score was -0.211 in [1]; 0.195 in [3]; -0.12 in experiment [4]; -0.0785 in [5]; -0.137 in [6]; 0.504 in experiment [7]. In addition, the figures for the composite z-score in [8], in experiment [9] and in [10] were 0.504, 0.169 and -0.309, respectively. Besides, in experiment [2], the composite Z-score is -0.314 (inactive).
Take `CC(C)CNC(=O)[C@@]1(C)c2ccccc2C(=O)N(Cc2cc(F)cc(C(F)(F)F)c2)[C@H]1c1ccc(CO)cc1`: the composite z-score in experiment [1] is 0.621; in experiment [3] it was -0.0044; in experiment [4], -0.046; in experiment [5] it was 0.284; in experiment [6], 1.2; in [7] it was 0.615. For the same compound, the composite z-score in experiment [8] is 1.17; in experiment [9], 0.443; in experiment [10], 0.771. Further, the composite Z-score in experiment [2] was -0.17 (inactive).
Consider `CCC[C@@H]1[C@@H](Sc2ccccc2)[C@@H](C(=O)O)[C@H](c2ccc(C)cc2)N1S(=O)(=O)c1ccc(C)cc1`, for which the composite z-score in experiment [1] was 0.771; in [3] it was 0.322; in experiment [4], -0.0794; in experiment [5] it was 0.594; in experiment [6] it was 2.65; in experiment [7] it was 1.39. In addition, the composite z-score was 1.33 in experiment [8], -0.432 in [9] and 1.23 in experiment [10]. For the same compound, the composite Z-score in experiment [2] was 0.398 (inactive).
As to `CC(C)CNC(=O)[C@@H]1c2ccccc2C(=O)N(CC23CC4CC(CC(C4)C2)C3)[C@H]1c1ccc(CO)cc1`, the composite z-score in [1] is 0.486; in experiment [3], -0.004; in experiment [4] it was -0.14; in [5] it was 0.132; in [6], 1.74; in [7], 0.0747. Besides, the composite z-score is 0.985 in [8], -0.284 in experiment [9] and 1.07 in experiment [10]. Moreover, in experiment [2], the composite Z-score was 0.642 (inactive).
As for `COC(=O)[C@@]1(Cc2ccc(F)cc2)[C@H]2c3cc(C(=O)N4CCCC4)n(CCO)c3C[C@H]2CN1C(=O)c1ccccc1`, the composite z-score in [1] came out at 0.503; in experiment [3], 0.329; in [4], 0.227; in experiment [5], 0.753; in [6], 3.45; in experiment [7] it was 0.393. In addition, the composite z-score was -2.03 in experiment [8], -1.04 in [9] and -0.242 in experiment [10]. Besides, in experiment [2], the composite Z-score is -0.196 (inactive).
With `CCOC(=O)C1=CC[C@@H](c2ccccc2)N(S(=O)(=O)c2ccc(C)cc2)[C@H]1C#N`, the composite z-score in [1] stood at 0.721; in experiment [3] it was 0.213; in experiment [4] it was 0.0362; in experiment [5], 0.76; in experiment [6] it was 1.67; in experiment [7], 0.254. Further, the composite z-score was 1.2 in experiment [8], -0.232 in [9] and 1.15 in experiment [10]. In addition, in [2], the composite Z-score was 0.718 (inactive).
`C=CCNC(=O)[C@@H]1[C@H]2C(=O)O[C@H](c3ccccc3)[C@H](c3ccccc3)N2[C@H](c2ccc(O)cc2)[C@@]12C(=O)Nc1ccc(C#CC3(O)CCCCCC3)cc12`: the composite z-score is -0.277 in experiment [1]; 0.39 in experiment [3]; -0.179 in experiment [4]; 0.653 in [5]; 1.04 in experiment [6]; 0.107 in experiment [7]. Besides, the composite z-score in [8] is -0.133; in [9], 0.227; in experiment [10], -0.197. Besides, the composite Z-score in experiment [2] was 0.156 (inactive).
Take `CCCC[C@H]1OB(O)C[C@H]2C1=C(C)C[C@H]1C(=O)C=CC(=O)[C@H]12`: the composite z-score in experiment [1] is -0.324; in [3], 0.0159; in experiment [4] it was -0.106; in experiment [5] it was 0.011; in experiment [6] it was 0.423; in experiment [7] it was 0.121. The composite z-score was 1.04 in [8], 0.821 in experiment [9] and 0.544 in experiment [10]. The composite Z-score in [2] was -0.0764 (inactive).
Consider `CC(C)C[C@H]1NC(=O)[C@@]23C(=O)N[C@@H](Cc4ccccc4)C2[C@H](C)[C@@]2(C)O[C@H]2C3/C=C/C/C=C\CNC(=O)[C@@H]2CCCN2C1=O` (stereo not given in full), for which the composite z-score in experiment [1] was 0.773; in experiment [3], 0.0694; in experiment [4], -0.176; in experiment [5] it was 0.725; in experiment [6], 1.23; in experiment [7], 0.145. The values for the composite z-score in experiment [8], in [9] and in experiment [10] were 0.975, 0.293 and 0.276, respectively. Besides, the composite Z-score in experiment [2] is 0.119 (inactive).
For the compound `COC(=O)c1ccc([C@H](NC(=O)c2ccccc2)[C@]2(C)C[C@H]2C2CCCCC2)cc1`, the composite z-score in experiment [1] is 0.543; in experiment [3], 0.237; in experiment [4] it was -0.0282; in experiment [5], 0.158; in experiment [6] it was 1.89; in experiment [7] it was 0.416. In addition, the composite z-score in [8] is 0.715; in [9], -0.941; in [10], 0.551. For the same compound, the composite Z-score in experiment [2] is 0.293 (inactive).
Regarding `CC1(C)OC[C@@]23C=C(Br)[C@@H](C[C@H]12)[C@@]1(CO1)C3=O`, the composite z-score is -0.172 in experiment [1]; 0.0824 in experiment [3]; -0.189 in experiment [4]; -0.0169 in experiment [5]; -0.0842 in experiment [6]; -0.0515 in [7]. Moreover, the composite z-score in experiment [8] stood at 0.107; in experiment [9], 0.467; in experiment [10] it was 0.262. Moreover, the composite Z-score in experiment [2] is 0.0315 (inactive).
On to `CC(C)(C)OC(=O)CC[C@]1(C(=O)N2CCOCC2)N=C(c2ccc(OCCCO)cc2)O[C@H]1c1ccccc1CN=[N+]=[N-]`, for which the composite z-score in experiment [1] is 0.508; in experiment [3] it was 0.116; in [4], -0.0219; in [5] it was 0.745; in [6], 3.11; in experiment [7], 0.519. In addition, the figures for the composite z-score in experiment [8], in experiment [9] and in [10] were 1.31, -0.227 and 0.977, respectively. In [2], the composite Z-score is 0.341 (inactive).
Take `[N-]=[N+]=NCc1ccccc1C[C@]1(C(=O)O)COC(c2ccc(OCCCO)cc2)=N1`: the composite z-score in [1] was 0.748; in experiment [3] it was -0.0525; in [4], -0.14; in experiment [5], 0.805; in experiment [6] it was -0.0577; in [7], -0.369. Further, the composite z-score was -0.91 in [8], -2.26 in experiment [9] and -0.927 in experiment [10]. The composite Z-score in experiment [2] is -0.496 (inactive).
Consider `COc1ccc(CCNC(=O)[C@@]2(Sc3ccc(C)cc3)CC(=O)N(C(C)C)[C@@H]2c2ccc(CO)cc2)cc1`, for which the composite z-score is 0.566 in [1]; -0.39 in experiment [3]; -0.124 in experiment [4]; 0.7 in experiment [5]; 0.239 in experiment [6]; 0.0112 in [7]. Moreover, the figures for the composite z-score in [8], in [9] and in experiment [10] were -0.346, -2.15 and -0.277, respectively. Moreover, the composite Z-score in experiment [2] is 0.397 (inactive).
`CN1C(=O)[C@]2(CCS(=O)(=O)c3ccccc3)N=C(c3ccc(OCCCO)cc3)O[C@@H]2c2ccccc21`: the composite z-score is 0.568 in [1]; 0.0026 in experiment [3]; -0.121 in experiment [4]; 0.531 in [5]; 2.81 in experiment [6]; 0.354 in experiment [7]. Further, the composite z-score in experiment [8] came to 1.2; in experiment [9], 0.502; in experiment [10], 0.838. For the same compound, in experiment [2], the composite Z-score was 0.222 (inactive).
For `C=CCC(OC(C)=O)[C@@H]1[C@@H](N(Cc2cc3ccccc3o2)C(=O)c2cccc3ccccc23)c2cc(OCCCO)ccc2N1C(=O)c1ccc2ccccc2c1` (stereo not given in full), the composite z-score in experiment [1] was 0.163; in [3], -0.0647; in [4], -0.0906; in [5], 0.229; in experiment [6], 0.542; in experiment [7], -0.177. For the same compound, the figures for the composite z-score in experiment [8], in experiment [9] and in [10] were -0.0368, 0.556 and -0.259, respectively. The composite Z-score in [2] was -0.73 (inactive).
For the compound `COCCCN1C(=O)[C@@]2(Cc3ccccc31)c1ccccc1C(=O)N(Cc1ccccc1OC)[C@H]2c1ccc(CO)cc1`, the composite z-score in [1] is 0.345; in experiment [3], -0.147; in experiment [4], -0.101; in experiment [5], 0.799; in experiment [6], 0.374; in experiment [7], 1.34. Also, the composite z-score was -0.0726 in [8], -1.21 in experiment [9] and 0.254 in experiment [10]. Further, the composite Z-score in experiment [2] is 0.449 (inactive).
